# Assay outcomes as filed in PubChem BioAssay.
# IMPase inh: membrane-permeable compound that blocks inositol monophosphatase | P97697 | CHO-M1 cells, IP1 accumulation, HTRF TR-FRET ratio | inhibition (IP1 accumulation), % at 46.1 µM | 120,000 tested, under 10 active; active = well fitted curve in the direction sought with a large enough effect in the signal ratio, not every such curve was filed as active; inconclusive = small, poorly fitted or top-dose-only effect, or a change in a side signal; inactive = no such curve, though single readings can be large or run the other way; the % refers to the signal ratio;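 note: cells stimulated with carbachol in lithium chloride buffer; plate controls were DMSO basal wells for no effect and reference inhibitor wells for full effect; higher means more IMPase inhibition seen as more IP1 and lower FRET ratio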
# Target sequence (P97697 whole entry, looked up): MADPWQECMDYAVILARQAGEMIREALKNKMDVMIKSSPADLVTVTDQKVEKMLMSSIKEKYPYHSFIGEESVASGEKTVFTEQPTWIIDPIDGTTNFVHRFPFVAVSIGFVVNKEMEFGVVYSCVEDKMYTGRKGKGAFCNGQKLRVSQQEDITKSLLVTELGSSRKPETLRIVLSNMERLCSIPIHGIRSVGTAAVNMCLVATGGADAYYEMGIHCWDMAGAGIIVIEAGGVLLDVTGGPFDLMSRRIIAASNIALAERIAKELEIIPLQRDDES
#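 CHO-M1, 2000 cells/well, cultured 16–30 h; cpd up to 46 uM; carbachol (50 uM solution, stimulation buffer w/ 50 mM LiCl, pH 7.4), 30 min 37C; IP-One TR-FRET, 10 min RT; Ex 320/Em 665, 620; Hill-fit AC50.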
# PNC inhibitor: blocks assembly of the perinucleolar compartment; PC3M PTB-GFP, PNC prevalence imaging, 16 h; stronger effect = lower value; activity change (PNC), negative = inhibition, % at 10 µM; 3.1% of 140,000 active; AID 2417;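 active = readout at or below -70, meaning at least 70% loss of cells showing the perinucleolar compartment, a nuclear body marking cancer cells; inconclusive = readout between -30 and a set limit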;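 note: plate controls were DMSO wells for no effect and camptothecin positive control wells for full effect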
#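 PC3M cells stably expressing PTB-GFP, 750–1000 cells/well, treated 16 h at 37 °C with compound (23 nl of library stock), in duplicate. After paraformaldehyde fixation and Hoechst stain, imaged at 20x; PNC prevalence scored by image analysis.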
# ALDH1A1 inh: blocks purified human ALDH1A1 activity | Potency, µM (titrated, usually from 75.3 µM), for inactives: at the highest dose activity, negative = inhibition, usual class: inhibitors | 7.3% of 220,000 active | Purified ALDH1A1, NADH fluorescence, propionaldehyde substrate;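 note: potency is the fitted concentration of half-maximal effect; plate controls were no enzyme wells and a reference inhibitor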
# HPGD inh: HPGD (human) dehydrogenase inhibition; P15428; 4.3% of 150,000 active; purified HPGD, NADH fluorescence kinetic, PGE2 substrate; Potency, µM, without a hit: top-dose activity change, negative = inhibition, usual class: inhibitors; AID 894; note: potency is the fitted concentration of half-maximal effect
# Target sequence (P15428 whole entry, looked up): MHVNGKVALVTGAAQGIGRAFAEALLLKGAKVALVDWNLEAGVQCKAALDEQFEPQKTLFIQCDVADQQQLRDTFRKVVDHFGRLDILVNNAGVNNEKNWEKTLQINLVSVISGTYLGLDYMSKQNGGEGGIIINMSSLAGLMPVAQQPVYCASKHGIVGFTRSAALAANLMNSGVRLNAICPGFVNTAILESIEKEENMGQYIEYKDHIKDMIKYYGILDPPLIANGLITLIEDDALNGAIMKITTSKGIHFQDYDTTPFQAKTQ
#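 20 nM HPGD preincubated 15 min at room temperature with compound in 50 mM Tris-HCl pH 8, 0.01% Tween 20. Started with 1 mM NAD+ and 30 uM prostaglandin E2; NADH fluorescence (360/450 nm) read 5 times over 30-s intervals, last minus first.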
# IMPase Li cell: IMPase inhibition in cells with lithium potentiation | CHO-M1 cells, IP1 TR-FRET (IP-One), carbachol + lithium | Potency, µM (highest dose often 59.4 µM), for the others: at the highest dose activity, negative = IMPase inhibition, most hits filed as inhibitors | 0.35% of 210,000 active; active = well fitted inhibition curve with a large enough effect; inconclusive = small, poorly fitted or top-dose-only effect; inactive = no such curve, though single readings can be large or run the other way;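 note: IP1 builds up when IMPase is blocked and the TR-FRET signal falls; potency is the fitted concentration of half-maximal effect; plate controls were basal vehicle for no effect and high inhibitor control for full effect; nearly all actives have a fitted effect of over 50% in size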
#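 Test compounds were applied to CHO-M1 cells previously cultured for 16–30 h at 2000 per well. A small lithium amount accompanied them; after 30 min at 37C, IP1 was quantified by TR-FRET.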
# Active calls of the source: *; ? = inconclusive; . = no result given; [ ] = remark or other dose. In the library only some 11% were active in any assay of this set; here they are far more common. Unless noted, calls come from the whole dose curve; as a rule, active = well fitted inhibition curve with a large enough effect (not every such curve was filed as active); inconclusive = small, poorly fitted or top-dose-only effect, or another doubt; inactive = no such curve, though single readings can be large or run the other way. Unless noted, % is set by controls: 0 for no effect and ±100 for the full control effect.
SMILES,IMPase inh,PNC inhibitor,ALDH1A1 inh,HPGD inh,IMPase Li cell
CN(C)c1ncnc2ccc(-c3cccc(C#N)c3)cc12,.,.,32µM*,.,22%
COc1ccc(-n2c(-c3cccc(C)c3[N+](=O)[O-])n[nH]c2=S)cc1,8,-109*,?,35µM*,16%[38.3 µM]
Cc1cc(C)nc(SCC(=O)Nc2nonc2N)n1,.,.,?,.,13%
COc1ccc(Nc2nc(N3CCCCC3)c3ccccc3n2)cc1,14,?,13µM*,?,21%[38.3 µM]
O=C(CSc1nnnn1-c1ccccc1)CC(=O)Nc1ccc(Cl)cc1,-2,35,2.2µM*,-31%,15%[38.3 µM]
CCCOc1ccc(C2NC(=S)NC(c3ccccc3)=C2C(=O)Nc2ccc(C)cc2)cc1OC (configuration not stated),-8,?,0.35µM*,-10%,-2%
OCCn1c(CSc2nnc(-c3ccco3)n2-c2ccccc2)nc2ccc(Cl)cc21,11,-8,13µM*,?,20%[38.3 µM]
O=Cc1ccccc1Oc1nc(N2CCOCC2)nc(N2CCOCC2)n1,.,.,?,.,-1%
COC(=O)CSc1ccc(S(=O)(=O)N2CCCCCC2)cc1[N+](=O)[O-],.,.,10µM*,.,0%
O=S(=O)(c1ccc(NC(=S)N/N=C/c2c3ccccc3cc3ccccc23)cc1)N1CCOCC1,.,.,10µM*,.,-9%
CCC1=NNc2cccc3c(OC)ccc1c23,13,30,?,14µM*,31%[38.3 µM]
CCC(C)c1ccc(NC(=O)CSc2nncn2N)cc1 (configuration not stated),-4,-20,?,-16%,14%[38.3 µM]
O=C(CCCOc1ccc(Cl)cc1Cl)NN1CCOCC1,.,-22,-1%,-26%,-2%
O=C1[C@@H]2[C@H]3[C@H](O)[C@H](O)C/C(=N/OCc4ccccc4)[C@@H]3CC[C@H]2C(=O)N1c1ccc(F)cc1F,.,.,-1%[13.5 µM],.,.
O=c1nc2n(c3sc4c(c13)CCCC4)C(CBr)CS2 (configuration not stated),6,14,13µM*,?,-11%[38.3 µM]
CCCC(C)C(=O)Nc1ccncc1 (configuration not stated),-7,-100*,3%,-10%,2%
C/C(=C\C(=S)Nc1ccccc1)Nc1ccccc1,-13,?,5%,16µM*,4%
CCOC(=O)C1=C(c2ccccc2)NC(=S)NC1c1cc([N+](=O)[O-])ccc1OC (configuration not stated),1,-8,4µM*,-7%,11%[38.3 µM]
CSc1nc2ccc(S(=O)(=O)NC3CCCCC3)cc2s1,2,3,?,16µM*,42%[38.3 µM]
Cc1cc(C)c(Cn2c(=O)n(CCC(=O)NCCc3ccccc3)c(=O)c3ccccc32)c(C)c1,3,.,.,.,.
Cc1c(NC(=O)COC(=O)COc2ccc(Nc3ccccc3)cc2)c(=O)n(-c2ccccc2)n1C,.,.,22µM*,.,13%
COc1cc(OC)cc(-c2nc3ccccc3c(=O)n2OC(=O)c2ccccc2C)c1,-4,-22,-2%,-9%,10%
Cc1ccc(NC(=O)c2cc(N3C(=O)C=CC3=O)ccc2N2CCOCC2)cc1Cl,.,71,0.25µM*,1.3µM*,14%
CCOC(=O)Cn1c(=NC(=O)C2COc3ccccc3O2)sc2cc(S(N)(=O)=O)ccc21 (configuration not stated),.,-134*,?,-18%,7%
CC(=O)/C(=N\Nc1ccccc1)Sc1nncn1C,.,?,-6%,-11%,1%
SMILES,IMPase inh,PNC inhibitor,ALDH1A1 inh,HPGD inh,IMPase Li cell
CCOc1ccccc1NC(=O)c1c(NC(=O)CCC(=O)O)sc2c1CCCCC2,.,.,?,.,1%
CC(C)C[C@@H](CC(=O)N[C@H](CC(=O)N[C@@H]1CCCC[C@H]1C(=O)N[C@H](CC(=O)N[C@@H](CCC(=O)O)CC(=O)O)CC(C)C)C(C)C)NC(=O)[C@@H]1CNCC[C@H]1N,.,.,?,-3%,11%
COc1ccc(OC)c(NC(=O)C2CCN(Cc3cnn(-c4ccccc4)c3-n3cccc3)CC2)c1,5,-88*,5%,-19%,-6%[38.3 µM]
Nc1nonc1-c1nc2ccccc2n1Cc1cccc(Cl)c1,-3,.,.,.,.
Cc1ccc(OCCn2cc(C#N)c3ccccc32)cc1,1,?,-10%,-6%,20%
O=C(c1ccccc1)c1ccc(OCCOCCN2CCN(Cc3ccccc3)CC2)cc1,.,.,18µM*,.,34%
COc1ccc(C(C)=O)cc1CSC(=N)N,.,.,?,.,5%
CC1CCCC(NC(=S)NC(=O)c2cncc(Br)c2)C1C (configuration not stated),.,0,?,-12%,7%
COc1cc(/C=N/NC(=S)N/N=C/c2cc(OC)c(OC)c(OC)c2)cc(OC)c1OC,.,-109*,-4%,?,-8%
CCCN1CCc2c(sc(NC(=S)NC(=O)c3ccccc3)c2C#N)C1,.,.,7.9µM*,.,15%
Nc1ncnc2c1ncn2[C@@H]1CCCO1,-2,.,.,.,.
O=C(c1nsc(Cl)c1Cl)N1CCCCC1,-6,33,0%,2.5µM*,-8%[38.3 µM]
COc1ccc2c(c1)c(C(=O)CNc1nc(C)cs1)c(C)n2C,10,-14,?,-20%,-10%[38.3 µM]
O=C(COc1ncnc2ccccc12)Nc1ccccc1[N+](=O)[O-],.,.,?,.,10%
O=C(O)CCCN1C(=O)/C(=C\c2ccco2)SC1=S,.,.,?,.,6%
COC(=O)CCC(=O)Oc1ccc(OC(=O)CCC(=O)OC)cc1,.,-113*,?,-15%,-9%
Cc1c(C(=O)NC(C)C)sc2ncn(CC(=O)N3CCC(C)CC3)c(=O)c12,2,-12,15%,-9%,16%[38.3 µM]
O=C(Oc1ccc(OC(=O)c2ccco2)c(S(=O)(=O)c2ccc(Br)cc2)c1)c1ccco1,7,-100*,?,28µM*,14%[38.3 µM]
Cc1ccc(NCc2nc3ccccc3n2CCOc2ccccc2)cc1,.,-21,?,?,-10%
CCCC[C@H](CC)CN1CN(C[C@@H](CC)CCCC)CC(C)(N)C1,0[20.6 µM],.,1%[20.9 µM],1%,7%
Cc1cc(NC(=O)c2ccc3c(c2)C(=O)N(CCC(C)C)C3=O)no1,15,-9,?,0%,-26%[38.3 µM]
CC(C)OC(=S)N/C(=N\S(=O)(=O)c1ccccc1)c1ccccc1,-1,35,11µM*,?,4%
CCOc1ccccc1NC(=O)COn1nnc2ccc(Cl)cc21,9,?,16µM*,?,-15%[38.3 µM]
O=C(CSc1ccc2ccccc2c1)Nc1ncccn1,-21,-18,-6%,.,.
